According to PubChem BioAssay:
Unmarked numbers belong to inactive results. The rule behind the calls is not given here.

assay: inhibitors of hydroxyurea-induced Chk1 phosphorylation, primary screen, imaging, HeLa, phospho-Chk1 nuclear intensity (AID 1187); conditions: hydroxyurea-induced phospho-Chk1 immunofluorescence imaging, higher = more signal; note: test concentration not given here

Compound	z-score
CC(C)=CCCC(C)=CC(O)C1C=CC2C(=O)N(c3ccccc3)C(=O)C2N1Nc1ccc([N+](=O)[O-])cc1 (stereo unspecified)	-0.178
COCCCNC(=O)[C@]1(Cc2ccccc2)N=C(c2ccc(OCCCO)cc2)O[C@@H]1c1ccccc1N=[N+]=[N-]	-6.65
COCCOC(=O)N1C(=O)[C@@]2(c3cc(C#CCC(C(=O)OC)C(=O)OC)ccc31)[C@H](c1ccc(OCCO)cc1)N1[C@H](c3ccccc3)[C@H](c3ccccc3)OC(=O)[C@H]1[C@@H]2C(N)=O	0.0321
CN(C)CCCN1C(=O)[C@@]2(Cc3ccccc31)c1ccccc1C(=O)N(Cc1ccccc1)[C@H]2c1ccc(CO)cc1	-0.682
CN(C)CCCCCCNC(=O)[C@@H]1C[C@@H]2C(=O)NCC(=O)N2[C@@H]1c1ccc(O)cc1	-0.297
O=[N+]([O-])c1ccc(C[n+]2ccc(-c3ccc(CO)cc3)cc2)o1	0.657
COC(=O)[C@]1(Cc2ccccc2CN=[N+]=[N-])N=C(c2ccc(OCCCO)cc2)O[C@@H]1c1ccccc1	-0.91
CCCCCCC#C[Si](O[C@H](c1ccccc1)c1cn(Cc2cccc(Cl)c2)nn1)(C(C)C)C(C)C	-0.272
CN1C(=O)C2C=CC(C(O)c3ccc(F)cc3)N(N3CCCCC3)C2C1=O (stereo unspecified)	-0.206
COc1ccc([Si](C)(C)[C@H]2[C@H](CC(=O)N3CCC[C@H]3CO)O[C@@]3(C(=O)N(Cc4ccc(N5C(=O)c6cccc7cccc5c67)cc4)c4ccccc43)[C@@H]2C)cc1	-0.4
[N-]=[N+]=NCc1ccccc1[C@H]1OC(c2ccc(OCCCO)cc2)=N[C@@]1(Cc1ccccc1N=[N+]=[N-])C(=O)N1CCCCC1	-0.35
O=C1c2ccccc2C(=O)C2CC([C@H]3Oc4ccccc4S(=O)(=O)N4CCC[C@@H]34)=CCC12 (stereo partly specified)	-0.063
C[C@H]1ON(c2ccccc2)[C@@H](c2ccccc2)[C@@H]1C(=O)N1C(=O)OC[C@@H]1c1ccccc1	-0.154
CN(C)C(=O)[C@@]1(CCC(=O)OC(C)(C)C)COC(c2ccc(OCCCO)cc2)=N1	0.337
Cc1ccc(S[C@]2(C(=O)O)CC(=O)N(C3CCCCC3)[C@@H]2c2ccc(CO)cc2)cc1	-0.583
CC(C)CCC[C@@H](C)[C@H]1CC[C@@]2(C)C3=C(CC[C@]12C)[C@@]1(C)CC[C@H](OC(=O)c2ccc(N)cc2)C(C)(C)C1CC3 (stereo partly specified)	-0.736
C=CC[C@@]1(C(=O)NCCN2CCOCC2)N=C(c2ccc(OCCCO)cc2)O[C@@H]1c1ccccc1	0.0737
C=CCC(OC(C)=O)[C@@H]1[C@@H](N(Cc2cccc3ccccc23)C(=O)Cc2ccc(F)cc2)c2cc(OCCCO)ccc2N1C(=O)Cc1ccc(OC)cc1 (stereo partly specified)	-0.301
COc1ccc(C#Cc2ccc3c(c2)[C@]2(C(=O)N3)[C@H](C(N)=O)[C@H]3C(=O)O[C@H](c4ccccc4)[C@H](c4ccccc4)N3[C@@H]2c2ccc(O)cc2)cc1	-0.861
CCOC(=O)C1=CC[C@@H](c2ccc(N(CC)CC)cc2)N(S(=O)(=O)c2ccc(C)cc2)[C@H]1c1ccc([N+](=O)[O-])cc1	-0.244
COC(=O)[C@@]1(Cc2ccc(F)cc2)[C@H]2c3cc(C(=O)N4CCCC4)n(Cc4ccccc4)c3C[C@H]2CN1C(=O)c1ccccc1	0.0304
O=C1O[C@H](c2ccccc2)[C@H](c2ccccc2)N2[C@H]1[C@@H](C(=O)N1CCCCCCC1)[C@]1(C(=O)Nc3ccccc31)[C@H]2c1ccc(O)cc1	0.725
COc1cc(NN2C(C(O)c3ccc(I)cc3)C=CC3C(=O)N(C)C(=O)C32)cc(OC)c1OC (stereo unspecified)	-0.449
C=CCC(OC(C)=O)[C@@H]1[C@@H](N(Cc2ccc(-c3ccccc3)cc2)C(=O)c2cccc3ccccc23)c2cc(OCCCO)ccc2N1C(=O)c1ccc2ccccc2n1 (stereo partly specified)	-0.368
COC(=O)c1c(CC[C@@H](CO)NC(=O)N[C@@H](C)Cn2cc(C3(O)CCCC3)nn2)oc(C(C)=O)c1C(=O)OC	0.929
COC(=O)C(CC#Cc1ccc2c(c1)[C@]1(C(=O)N2)[C@H](c2ccc(O)cc2)N2[C@H](c3ccccc3)[C@H](c3ccccc3)OC(=O)[C@H]2[C@@H]1C(N)=O)C(=O)OC	-0.279
